Assay results taken from PubChem BioAssay AID1030 (National Center for Advancing Translational Sciences (NCATS), 2008).
About 16,000 (7.3%) of roughly 220,000 compounds were called active. Another 25% or so got no clear call; they are omitted. Calls follow the shape of the dose curve; as a rule, active = well fitted inhibition curve with a large enough effect (not every such curve was filed as active); inconclusive = small, poorly fitted or top-dose-only effect, or another doubt; inactive = no such curve, though single readings can be large or run the other way. What follows is part of a selection rich in actives, with near analogues and random picks from the rest.

target: Aldehyde dehydrogenase 1A1 (Homo sapiens) (UniProt P00352); assay: qHTS Assay for Inhibitors of Aldehyde Dehydrogenase 1 (ALDH1A1); settings: Purified ALDH1A1, NADH fluorescence, propionaldehyde substrate; series mostly up to 75.3 µM;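 as to activity, negative = inhibition: plate controls were no enzyme wells and a reference inhibitor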
Sequence (P00352 whole entry, looked up): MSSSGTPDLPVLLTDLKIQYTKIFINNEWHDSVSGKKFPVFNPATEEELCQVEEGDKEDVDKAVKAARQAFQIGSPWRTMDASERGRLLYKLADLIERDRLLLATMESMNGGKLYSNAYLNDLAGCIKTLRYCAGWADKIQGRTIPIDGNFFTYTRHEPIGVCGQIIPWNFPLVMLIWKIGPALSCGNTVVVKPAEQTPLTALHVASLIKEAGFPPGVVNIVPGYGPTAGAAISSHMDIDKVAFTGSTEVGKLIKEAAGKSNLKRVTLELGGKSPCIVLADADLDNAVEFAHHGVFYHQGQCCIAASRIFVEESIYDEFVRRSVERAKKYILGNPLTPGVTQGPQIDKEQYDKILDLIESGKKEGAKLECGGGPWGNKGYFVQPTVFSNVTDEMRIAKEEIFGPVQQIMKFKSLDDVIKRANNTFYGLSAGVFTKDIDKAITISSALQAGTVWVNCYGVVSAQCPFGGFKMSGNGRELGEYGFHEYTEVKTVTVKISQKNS
Potency is read from the fitted curve at half-maximal effect.

Potency, inactive:
O=C(CN1CCOCC1)Nc1ccccc1
COC(=O)Cc1ccc(Oc2ncc(C(F)(F)F)cc2Cl)cc1
O=C(NC1CC1)C1CCCN(C(=O)NC2CCCCC2)C1 (stereo not given)
C=CCN(Cc1nc(-c2cc(OC)c3c(c2)OCO3)oc1C)C1CCS(=O)(=O)C1 (stereo not given)
Cc1cc(C)nc(SCC(=O)N(C)C)n1
O=C(CCCCn1c(=O)[nH]c2ccccc2c1=O)NCc1ccc2c(c1)OCO2
CC(=O)c1sc(NC(=O)CCCOc2ccccc2C)nc1C
COc1ccc(CN(C)C(C)C(=O)NC2CCCc3ccccc32)cc1 (stereo not given)
O=C(CSc1nnc(C2CC2)n1Cc1ccccc1)Nc1cccnc1Cl
CNC(=O)NC(=O)CSc1nnc(-c2ccc(F)cc2)n1CC1CCCO1 (stereo not given)
CCc1nnc(NC(=O)c2cccs2)s1
CCOC(=O)c1c(N)nn(C(=O)c2ccccc2)c1-c1ccccc1
CCC(=O)Nc1cccc(NC(=O)c2cccnc2)c1
CC(C)OCCCNc1nc2c(c(=O)n(Cc3ccccc3F)c(=O)n2C)n1C
Cc1c(C(=O)N2CCOCC2)[nH]c2ccc(OCc3ccccc3)cc12
CCNC(=O)CC1C(=O)N(c2ccc(F)cc2)C(=O)N1Cc1cccs1 (stereo not given)
COc1ccccc1CC(NC(C)=O)C(=O)NC1CCN(C(=O)Nc2ccccc2Cl)CC1 (stereo not given)
CCCCCCCCc1c(O)nc(-n2[nH]c(C)c(CCO)c2=O)[nH]c1=O
CN(C(=O)CC(NC(=O)c1ccccc1)(c1ccccc1)c1ccccc1)c1ccccc1
CC(=O)Nc1ccc(Nc2c([N+](=O)[O-])cc(S(C)(=O)=O)cc2[N+](=O)[O-])cc1
Nc1ccc(Cl)c(S(=O)(=O)Nc2ccccc2Cl)c1
CCOc1ccc(OCc2cccc(C(=O)N(CC)CC)c2)cc1
COc1ccc(Cl)cc1C(=O)NNC(=S)NC1CCCC1
COC(=O)c1cccnc1NC(=S)NC(C)C
COC(=O)C(C(=O)OC)[C@@H](NC=O)c1ccccc1
CC(Nc1nc(N2CCCC2)nc2ccccc12)c1ccccc1 (stereo not given)
CC(NC(=O)c1ccc(N2CCNCC2)c([N+](=O)[O-])c1)C12CC3CC(CC(C3)C1)C2 (stereo not given)
COc1cc(/C=C2/C(=O)ON=C2C)ccc1OCc1ccccc1F
COC(=O)c1ccc(NC(=O)C(C)N2C(=O)c3ccccc3C2=O)cc1 (stereo not given)
CCOC(=O)C1C/C(=C\C(C)=O)c2cccc(C(F)(F)F)c2O1 (stereo not given)
COc1ccc(C(=O)NNS(=O)(=O)c2ccc(C)cc2)cc1
COc1cc(OC)cc(C(=O)OCC(=O)Nc2ccc(F)cc2F)c1
COC(=O)c1nc(NC(=O)c2ccc(C(C)(C)C)cc2)n[nH]1
CCOc1cccc(/C=N/NC(=S)NCCN2CCOCC2)c1O
O=C(Nc1cc(S(=O)(=O)N2CCOCC2)ccc1Cl)c1cc(=O)c2ccccc2o1
Cc1nn(C)c(Oc2ccccc2)c1[N+](=O)[O-]
COc1cc(C(F)(F)F)c(C(=O)N(C)c2ccc(Cl)cc2)cn1
C=CCn1c(CCNC(=O)c2ccccc2F)nnc1SCC(=O)Nc1ccc(OC)cc1
COc1ccccc1NC(=O)C[n+]1ccccc1
CCO[C@H]1OC(C(=O)NCc2ccccc2)=C[C@@H](c2coc3ccccc3c2=O)[C@@H]1CCCO
Brc1ccc2ncnc(NCc3cccnc3)c2c1
O=C(N/N=C1\CCSC1)c1cc(Cl)ccc1O
Cc1c(/C=N\NC(=O)c2cc3ccccc3o2)c2ccccc2n1C
C=CCc1cccc2cc(C(=O)Nc3ccc(NC(C)=O)cc3)c(=O)oc12
Cc1ccc(S(=O)(=O)N(C)C)cc1NC(=O)COC(=O)C1COc2ccccc2O1 (stereo not given)
CCOCCc1c(O)nc(SCC(=O)NCc2ccco2)[nH]c1=O
O=c1[nH]c(CN2CCOCC2)nc2cc(Cl)ccc12
O=C(NCc1ccncc1)C(=O)NCc1ccco1
COc1cc(-c2nnn(CC(=O)NCc3ccccc3)n2)cc(OC)c1OC
CCn1c(SCC(=O)N(C)C2CCS(=O)(=O)C2)nnc1-c1cccs1 (stereo not given)
CC1=C2[C@@H](O)[C@H]([C@@H](C)C(=O)NCCC(C)C)CC[C@@]2(C)C=CC1=O
COc1ccc(C(=O)Nc2ccc3c(c2)OCO3)cc1OC
C/C(=N\NC(=O)COc1c(C)cccc1C)c1cccs1
CC(C)(C)n1nnnc1C(c1cccs1)N(Cc1cccnc1)CC1CCCO1 (stereo not given)
C/C=C/c1ccc(OCCOc2ccc(C=O)cc2OC)c(OC)c1
O=C(COC(=O)c1ccncc1)c1ccccc1
COC(=O)C1C(=O)NCC1c1ccc(OC)cc1 (stereo not given)
O=C(Nc1cccc(Cl)c1)OCc1ccccn1
CC(=O)Nc1ccc(S(=O)(=O)Oc2ccc(/C=N/N=C3/NC(=O)C(CC(=O)O)S3)cc2)cc1 (stereo not given)
CC(=O)Nc1ccc(OCCC[n+]2cccc(C(=O)[O-])c2)cc1
CC(C)C(=O)NC(=S)Nc1ccccc1F
CN(/C(=N/S(=O)(=O)c1cccs1)c1ccccc1)c1ccc(O)cc1
CCOC(=O)CNC(=O)/C(=C\c1ccc(F)cc1)NC(=O)c1ccccc1
CCn1c(=O)cc(SCC(=O)NCc2ccc3c(c2)OCO3)c2ccccc21
Cc1ccc(NC(=S)N(CCCN2CCCC2)Cc2cccn2Cc2ccc(Cl)cc2)cc1
COc1ccccc1CC(=O)Nc1ccc([N+](=O)[O-])cc1OC
CCCCNC(=O)c1ccc(-n2c(=S)[nH]c3ccccc3c2=O)cc1
COC(=O)c1ccccc1NC(=O)c1ccccc1NS(C)(=O)=O
CC1CCCCC1NC(=O)CO/N=C/c1ccc(OC(F)F)cc1 (stereo not given)
O=C(NC1CCN(Cc2ccccc2)CC1)c1cc(Br)c(Br)[nH]1
Cc1ccc(-c2nnn(CC(=O)N(Cc3ccco3)C(C(=O)NC(C)(C)C)c3ccncc3)n2)o1 (stereo not given)
COc1ccccc1NC(=O)C1=C(C)NC(=O)NC1c1ccc(C)s1 (stereo not given)
O=C(NC(=O)c1cc(OCC(F)(F)F)ccc1OCC(F)(F)F)Nc1ccccc1
O=S(=O)(NCCNS(=O)(=O)c1ccccc1)c1ccccc1
Cc1cc(C)n2nc(C(=O)N3CCN(Cc4ccc5c(c4)OCO5)CC3)nc2n1
CC(C)c1nc2sc3c(c2c(=O)n1N)CC(C)(C)OC3
O=C(Nc1ccc(Cl)cc1)c1ccsn1
CN(C)C(=O)CSc1n[nH]c(-c2ccco2)n1
CCN(CC)C(=O)CSc1nc2ccccc2o1
CCN(CC(=O)NC(=O)NCc1ccccc1)Cc1nc2ccccc2c(=O)[nH]1
COc1ccc(-c2[nH]ncc2CN(C)Cc2c(C)n[nH]c2C)c(OC)c1
Cc1ccc(N(C(=O)Cc2cccs2)C2C=CS(=O)(=O)C2)cc1Cl (stereo not given)
Cc1cc(N2CCN(C)CC2)nc2ccc(NC(=S)N3CCOCC3)cc12
Cc1cc(=O)[nH]c(=S)[nH]1
COc1cccc(Cn2c(=O)c(C)nc3cnc(Oc4ccccc4)nc32)c1
Cc1ccc(C)c(NC(=O)CCC(=O)NNC(=O)c2cccs2)c1
COc1cccc(-n2c(SCC(=O)c3c[nH]c4ccccc34)nc3ccccc3c2=O)c1

Potency, active:
CCc1nnc(NS(=O)(=O)c2ccc(NC(=S)NC(=O)c3cccs3)cc2)s1 25.1 µM
CCOC(=O)CN1C(=O)C(O)(CC(=O)c2ccccn2)c2ccccc21 (stereo not given) 0.224 µM
Cc1cc(NC(=O)c2cccc(N3C(=O)CCC3=O)c2)no1 28.2 µM
Cc1cccc(N2CCN(c3ccc(NC(=O)/C=C\C(=O)O)cc3)CC2)c1 25.1 µM
Cc1c(O)cc(O)c2c(=O)c(-c3ccc(O)cc3)coc12 25.1 µM
O=C(NNC(=S)Nc1ccccc1)c1cccc(S(=O)(=O)N2CCOCC2)c1 28.2 µM
CN(CCC1CCOCC1)Cc1cn[nH]c1-c1ccc(-c2ccccc2)cc1 10 µM
CC1=C(C(=O)Nc2ccccc2)C(c2cccs2)C(C#N)=C(SCC#N)N1 (stereo not given) 22.4 µM
Cn1c(=O)c2c(nc(N3CCCCCC3)n2CC(O)COc2ccc(Cl)cc2)n(C)c1=O (stereo not given) 11.2 µM
Oc1oc(-c2ccccc2Br)nc1/C=N/c1ccccn1 11.2 µM
CC(=O)NC(=S)NNC(=O)c1ccc(Br)cc1 11.2 µM
COc1cc(/C=N/O)cc(Br)c1OS(=O)(=O)c1ccc(C)cc1 1.58 µM
CCOc1ccc(NC(=O)CC2C(=O)N(c3ccccc3)C(=O)N2CCOC)cc1 (stereo not given) 15.8 µM
NC(=O)c1ccsc1NC(=O)c1ccco1 25.1 µM
COc1ccccc1N1CCN(C(=O)CSc2nnc(-c3ccoc3C)o2)CC1 1.58 µM
O=C(NNC(=S)Nc1ccc(Br)cc1Cl)c1ccco1 12.6 µM
CCCn1c(=S)[nH]c2ccc(C(F)(F)F)cc21 17.8 µM
CCc1ccc(NC2Nc3cc(C)nn3S2)cc1 (stereo not given) 10 µM
Cc1ccnc(-n2sc3ccccc3c2=O)n1 1.26 µM
COCCNC(=S)c1ccc(OC)cc1 20 µM
Cc1ccc(NC(=S)NC(=O)c2ccc(-c3ccccc3)cc2)c(C)c1 11.2 µM
CC(=O)n1cc([C@@H]2C=C(C(=O)N3CCN(Cc4ccc5c(c4)OCO5)CC3)O[C@H](OCc3ccc(CO)cc3)C2)c2ccccc21 25.1 µM

activity, negative = inhibition, inactive:
CC(=O)[C@H](C(c1ccccc1)N1CCOCC1)N1CCOCC1 (stereo not given in full) -3.8% [at 13.5 µM]
